# According to PubChem BioAssay (NCATS):
# Values joined by “and” are separate entries in the source; they are usually repeats but may differ in a detail not shown here. Equal entries are not always repeated. Values without a mark were called inactive. Records with an inconclusive call do not appear. A call without a number means that no potency is given here. Some structures have more than one record in an assay (separate samples or runs), and their calls can disagree. Active and inactive are the calls of the source. Unless noted, calls come from the whole dose curve; as a rule, active = well fitted curve in the direction sought with a large enough effect; inconclusive = small, poorly fitted or top-dose-only effect, or another doubt; inactive = no such curve, though single readings can be large; an effect the other way counts as inactive or inconclusive.
# Legend:
# OV90 = experiment: Primary qHTS to identify gynecologic anti-cancer compounds using libraries of approved drugs and bioactive compounds (AID 1345084); conditions: Gynecologic cancer cell panel viability, ATPlite luminescence, 48 h; series mostly up to 57.5 µM; note: nearly all actives have a fitted effect of over 55% in size; note: potency is the fitted concentration of half-maximal effect
# How it was run: (§1)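 Cells, 1,000 per well, plated 16 h, then exposed 48 h at 37 C to compounds. Viability by ATPlite luminescence after 15 min at room temperature.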
# PA-1 = experiment: as above; conditions: Gynecologic cancer cell panel viability, ATPlite luminescence, 48 h; series mostly up to 57.5 µM
# How it was run: as §1
# SKOV3 = experiment: as above; conditions: Gynecologic cancer cell panel viability, ATPlite luminescence, 48 h; series mostly up to 57.5 µM
# How it was run: as §1
# Tov-21-G = experiment: as above; conditions: Gynecologic cancer cell panel viability, ATPlite luminescence, 48 h; series mostly up to 57.5 µM
# How it was run: as §1
# Tov112D = experiment: as above; conditions: Gynecologic cancer cell panel viability, ATPlite luminescence, 48 h; series mostly up to 57.5 µM
# How it was run: as §1
# [1] = target: Nuclear receptor subfamily 1 group I member 2 (Rattus norvegicus) (UniProt Q9R1A7); experiment: qHTS assay for small molecule activators of the rat pregnane X receptor (rPXR) signaling pathway (AID 651751; call rule not given here); conditions: rPXR reporter cells, luciferase (One-Glo), 24 h
# [2] = qHTS assay for small molecule activators of the human pregnane X receptor (PXR) signaling pathway (AID 720659; call rule not given here)
# [3] = Drug repurposing screens with cells derived from glioblastoma tumor samples (AID 1345199); conditions: GBM patient neurospheres viability, ATP luminescence, 48 h; note: nearly all actives have a fitted effect of over 40% in size; note: potency is the fitted concentration of half-maximal effect
# How it was run: (§2)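 Primary testing used CD133+ neurospheres from four GBM patients, seven concentrations, 48 h exposure and ATP-based viability; confirmation added three slower-growing patient lines.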
# astro = experiment: as above; conditions: viability, ATP luminescence, 48 h; series mostly up to 45.9 µM
# How it was run: as §2
# [4] = qHTS assay to identify inhibitors of the type 1 interferon - major histocompatibility complex class I in skeletal muscle: Counter screen cell viability and HiBit confirmation (AID 1347412); conditions: iHSKM muscle cells + IFN-b, HiBiT or CellTiter-Glo, 24 h; Potency: HiBiT; Viability, at 45.9 µM (top of the series); note: nearly all actives have a fitted effect of over 60% in size; note: potency is the fitted concentration of half-maximal effect
# How it was run: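 HLA-B*08:01–HiBiT knock-in immortalized human myoblasts (C25cl48) stimulated with 4.0 ng/ml human IFN-beta and dosed with compound in a 12-point 1:3 titration (top final 46 uM). After 24 hrs at 37 C, HiBiT lytic luminescence or CellTiter Glo ATP read out.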
# [5] = at 45.9 µM (top of the series), tumour line B
# [6] = at 45.9 µM (top of the series), tumour line D
# [7] = at 46 µM (top of the series), tumour line A
# [8] = at 46.1 µM (top of the series), tumour line C
# Nuclear receptor subfamily 1 group I member 2 (Rattus norvegicus), sequence (Q9R1A7 whole entry, looked up): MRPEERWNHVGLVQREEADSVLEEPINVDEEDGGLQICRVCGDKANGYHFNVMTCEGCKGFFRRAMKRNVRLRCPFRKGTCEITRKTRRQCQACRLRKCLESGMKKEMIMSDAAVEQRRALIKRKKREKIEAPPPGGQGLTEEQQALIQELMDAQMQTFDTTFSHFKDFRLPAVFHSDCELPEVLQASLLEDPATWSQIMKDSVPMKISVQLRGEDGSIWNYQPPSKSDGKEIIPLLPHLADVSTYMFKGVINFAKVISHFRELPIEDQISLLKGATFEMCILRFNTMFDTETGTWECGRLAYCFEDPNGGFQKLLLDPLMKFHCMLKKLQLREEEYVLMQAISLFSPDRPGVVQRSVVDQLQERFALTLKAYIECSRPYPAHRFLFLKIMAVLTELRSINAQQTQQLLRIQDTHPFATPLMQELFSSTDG
smiles,measurement,setting,value
CC(C)(Sc1ccc(CCN(CCCCC2CCCCC2)C(=O)NC2CCCCC2)cc1)C(=O)O,Potency,OV90,inactive
same,Potency,PA-1,inactive
same,Potency,SKOV3,inactive
same,Potency,Tov-21-G,inactive
same,Potency,Tov112D,inactive
same,max response,[1],-3.94%
same,outcome,[2],inactive
CCCCNc1cc(C(=O)O)cc(S(N)(=O)=O)c1Oc1ccccc1,Potency,OV90,inactive
same,Potency,PA-1,inactive
same,Potency,SKOV3,inactive
same,Potency,Tov-21-G,inactive
same,Potency,Tov112D,inactive
same,"activity, negative = cell killing","[3]; at 21.2 µM (top of the series), tumour line D",-6.33%
same,"activity, negative = cell killing","[3]; at 21.3 µM (top of the series), tumour line A",-23.2%
same,Potency,astro,inactive
O=c1[nH]cnc2[nH]ncc12,Potency,OV90,inactive
same,Potency,PA-1,inactive
same,Potency,SKOV3,inactive
same,Potency,Tov-21-G,inactive
same,Potency,Tov112D,inactive
same,"activity, negative = cell killing",[3]; [5],-5.74%
same,"activity, negative = cell killing",[3]; [6],-0.0406%
same,"activity, negative = cell killing",[3]; [7],-9.81%
same,"activity, negative = cell killing",[3]; [8],7.88%
same,Potency,astro,inactive
same,max response,[1],2.04%
same,outcome,[2],inactive
Cc1oncc1C(=O)Nc1ccc(C(F)(F)F)cc1,Potency,OV90,17.8 µM (active)
same,Potency,PA-1,11.2 µM (active)
same,Potency,SKOV3,25.1 µM (active)
same,Potency,Tov-21-G,25.1 µM (active)
same,Potency,Tov112D,20 µM (active)
same,Potency,astro,10 µM (active)
O=C1CCC(N2C(=O)c3ccccc3C2=O)C(=O)N1 (stereo unspecified),Potency,OV90,inactive
same,Potency,PA-1,inactive
same,Potency,SKOV3,inactive
same,Potency,Tov-21-G,inactive
same,Potency,Tov112D,inactive
same,"activity, negative = cell killing",[3]; [5],-4.2%
same,"activity, negative = cell killing",[3]; [6],-2.61%
same,"activity, negative = cell killing",[3]; [7],-6.31%
same,"activity, negative = cell killing",[3]; [8],3.21%
same,Potency,astro,inactive
same,max response,[1],1.73%
same,outcome,[2],inactive
OC(CN1CCC(Cc2ccc(F)cc2)CC1)c1ccc(Cl)cc1 (stereo unspecified),Potency,OV90,inactive
same,Potency,PA-1,inactive
same,Potency,SKOV3,inactive
same,Potency,Tov-21-G,inactive
same,Potency,Tov112D,inactive
same,Potency,astro,inactive
CCCc1nn(C)c2c(=O)[nH]c(-c3cc(S(=O)(=O)N4CCN(C)CC4)ccc3OCC)nc12,Potency,OV90,inactive
same,Potency,PA-1,inactive
same,Potency,SKOV3,inactive
same,Potency,Tov-21-G,inactive
same,Potency,Tov112D,inactive
same,"activity, negative = cell killing",[3]; [5],-8.65%
same,"activity, negative = cell killing",[3]; [6],-23.3%
same,"activity, negative = cell killing",[3]; [8],12.9%
same,Potency,[3]; tumour line A,22.4 µM (active)
same,Potency,astro,inactive
C1COC(NC(C2CC2)C2CC2)=N1,Potency,OV90,inactive
same,Potency,PA-1,inactive
same,Potency,SKOV3,inactive
same,Potency,Tov-21-G,inactive
same,Potency,Tov112D,inactive
same,"activity, negative = cell killing",[3]; [5],-27.8%
same,"activity, negative = cell killing",[3]; [8],-23.7%
same,Potency,astro,inactive
O=C1CCc2cc(OCCCCc3nnnn3C3CCCCC3)ccc2N1,Potency,PA-1,inactive
same,Potency,SKOV3,inactive
same,Potency,Tov-21-G,inactive
same,Potency,Tov112D,inactive
same,"activity, negative = cell killing",[3]; [5],-16.9%
same,"activity, negative = cell killing",[3]; [6],-10.7%
same,"activity, negative = cell killing",[3]; [8],-10.2%
same,Potency,astro,inactive
CCOc1cc(C(=O)Nc2ccc(Cl)c(-c3nc4ccccc4[nH]3)c2)cc(OCC)c1OCC,Potency,OV90,inactive
same,Potency,PA-1,inactive
same,Potency,Tov-21-G,inactive
same,Potency,Tov112D,inactive
CCc1cncnc1N1CCN(Cc2nc3ccc(C(F)(F)F)cc3[nH]2)CC1,Potency,OV90,inactive
same,Potency,PA-1,inactive
same,Potency,Tov-21-G,inactive
same,Potency,Tov112D,inactive
O=C(c1cc(Cc2n[nH]c(=O)c3ccccc23)ccc1F)N1CCN(C(=O)C2CC2)CC1,Potency,OV90,inactive
same,Potency,PA-1,inactive
same,Potency,Tov-21-G,inactive
same,Potency,Tov112D,inactive
CN(C)C(=O)c1ccc(S(=O)(=O)c2ccc(NC(=O)[C@@](C)(O)C(F)(F)F)c(Cl)c2)cc1,Potency,PA-1,inactive
same,Potency,Tov-21-G,inactive
same,Potency,Tov112D,inactive
CCCC(CCC)C(=O)O,Potency,OV90,inactive
same,Potency,PA-1,inactive
same,Potency,Tov-21-G,inactive
same,Potency,Tov112D,inactive
same,"activity, negative = cell killing",[3]; [5],-7.18%
same,"activity, negative = cell killing",[3]; [6],-10.3%
same,"activity, negative = cell killing",[3]; [7],-15.5%
same,"activity, negative = cell killing",[3]; [8],0.524%
same,Potency,astro,inactive
same,outcome,[2],inactive
Cc1c(C)c2c(c(C)c1O)CCC(C)(COc1ccc(CC3SC(=O)NC3=O)cc1)O2 (stereo unspecified),Potency,OV90,inactive
same,Potency,PA-1,inactive
same,Potency,Tov-21-G,inactive
same,Potency,Tov112D,inactive
same,"activity, negative = cell killing",[3]; [5],-4.67%
same,"activity, negative = cell killing",[3]; [8],-19.7%
same,Potency,astro,10 µM (active)
same,max response,[1],-12.9%
CC(C)(C)NCC(O)c1ccc(O)c(CO)c1 (stereo unspecified),Potency,OV90,inactive
same,Potency,PA-1,inactive
same,Potency,Tov-21-G,inactive
same,Potency,Tov112D,inactive
same,"activity, negative = cell killing",[3]; [5],-3.69%
same,"activity, negative = cell killing",[3]; [6],-16.6%
same,"activity, negative = cell killing",[3]; [7],-18.1%
same,"activity, negative = cell killing",[3]; [8],-6.46%
same,Potency,astro,inactive
CCOC(=O)C1=C[C@]2(CC)CCCN3CCc4c(n1c1ccccc41)[C@@H]32,Potency,OV90,inactive
same,Potency,PA-1,inactive
same,Potency,Tov-21-G,inactive
same,Potency,Tov112D,inactive
same,"activity, negative = cell killing",[3]; [5],-28.2% and -25.8%
same,Potency,[3]; tumour line A,4.47 µM (active)
same,Potency,[3]; tumour line D,10 µM (active)
same,Potency,astro,inactive
Cc1csc(NC(=O)c2sc3nc4c(c(C(F)(F)F)c3c2N)CCC4)n1,Potency,OV90,12.6 µM (active)
same,Potency,Tov-21-G,3.55 µM (active)
same,Potency,Tov112D,11.2 µM (active)
N#CC[C@H](C1CCCC1)n1cc(-c2ncnc3[nH]ccc23)cn1,Potency,OV90,inactive
same,Potency,PA-1,inactive
same,Potency,Tov112D,inactive
C[C@]12CCC(=O)C=C1CC[C@@H]1[C@@H]2[C@@H](O)C[C@@]2(C)[C@H]1CC[C@]2(O)C(=O)CO,Potency,PA-1,inactive
same,Potency,Tov-21-G,inactive
same,Potency,Tov112D,inactive
Cn1cc(-c2ccc3nnc(C(F)(F)c4ccc5ncccc5c4)n3n2)cn1,Potency,OV90,inactive
same,Potency,PA-1,inactive
same,Potency,Tov-21-G,inactive
same,Potency,Tov112D,inactive
CCc1cc(Nc2nccc(-c3c(-c4ccc(OC)c(C(=O)Nc5c(F)cccc5F)c4)nc4ccccn34)n2)c(OC)cc1N1CCC(N2CCN(S(C)(=O)=O)CC2)CC1,Potency,OV90,inactive
same,Potency,SKOV3,inactive
same,Potency,Tov-21-G,inactive
same,Potency,Tov112D,inactive
same,Potency,[4],inactive
CC(C)(N)C(=O)N[C@H](COCc1ccccc1)C(=O)N1CCC2(CC1)CN(S(C)(=O)=O)c1ccccc12,Potency,OV90,inactive
same,Potency,PA-1,inactive
same,Potency,Tov-21-G,inactive
same,Potency,Tov112D,inactive
Cc1cc(Nc2nc(N[C@@H](C)c3ncc(F)cn3)ncc2Cl)n[nH]1,Potency,Tov-21-G,14.1 µM (active)
same,Potency,[4],1.4 µM (active)
